ChEMBL document CHEMBL4888484, “Replenishing the malaria drug discovery pipeline: Screening and hit evaluation of the MMV Hit Generation Library 1 (HGL1) against asexual blood stage Plasmodium falciparum ,using a nano luciferase reporter read-out” (2022)
Hit rate of the full screen: of about 4,800 compounds, about 420 (8.8%) showed an effect of 50% or more. Only a selection was taken, and strong results are over-represented in it overall. Where a SMILES comes first, the peptide text is derived from it. The star is where a group is joined. NHPhenethyl = c1ccc(CCN*)cc1

Tested on: Plasmodium falciparum
Test: Confirmatory screen in NF54 nanoGlo assay, in single point, at 2uM, 72h
Assay type: functional, Erythrocyte
Conditions: timepoint 72 hour

| Structure (SMILES) | % Inhibition [%] |
| --- | --- |
| Clc1ccccc1-c1c[nH]c([C@@H]2CCCN2)n1 | 5 |
| COc1cc(CNCCN2CCOCC2)ccc1OCc1ccc(C)cc1 | -1 |
| CC(C)[C@@H]1CN(C(=O)c2ccncc2)c2ccccc2N1 | -7 |
| CCn1nc(C(=O)N(C2CCCCC2)C2CC2)c2ccccc2c1=O | -10 |
| COc1cccc(C(=O)N2CCC3(CC2)C[C@@H](OCc2ccccc2)CCO3)c1 | -3 |
| CCn1nccc1C(=O)NC1CCN(c2nnc3ccc(Cl)cn23)CC1 | 0 |
| N[C@H]1C[C@@H](c2cc(N3CCN(C4CCCCC4)CC3)nc(N3CCCC3)n2)C1 | 44 |
| CCc1ccc(C2=Nc3cccnc3N(CC(=O)Nc3c(C)cc(C)cc3C)C(=O)C2)cc1 | -4 |
| COc1cc(OC)cc(C(=O)Nc2ccc3nc(N4CCC(C)CC4)cc(C)c3c2)c1 | 47 |
| O=C(Nc1ccncc1)c1nc(N2CCCC2)ncc1Br | -5 |
| CC(C)(C)C(=O)Nc1cc(Br)c(O)c(Br)c1 | 3 |
| COc1ccc2c(c1)[n+](CC(=O)c1ccc(-c3ccc(Br)cc3)cc1)c(CO)n2C | 46 |
| COc1cccc(CNCCN2CCOCC2)c1OCc1ccc(Cl)cc1Cl | 7 |
| CCOc1ccccc1NC(=O)Cc1c(C)nc2nc(-c3cccnc3)nn2c1C | 0 |
| Cc1cc(NC(=O)c2ccc(COc3ccc4ccccc4c3)o2)nn1C | -3 |
| CC1Cc2cc(-c3ccc(CNC(=O)C(C)(O)C4CC4)cc3)ccc2O1 (configuration not stated) | 4 |
| Clc1cccc(N2CCN(Cc3ccc(OC4CCNCC4)cc3)CC2)c1 | 27 |
| CCc1n[nH]c(=O)c(C(=O)Nc2cnc3[nH]nc(C)c3c2)c1CC | -1 |
| CC(CNC(=O)NCC(O)C1CC1)c1ccc(F)c(F)c1 (configuration not stated) | 3 |
| O=C(Nc1sc2c(c1C(=O)O)CCC2)c1ccsc1 | -3 |
| Nc1ncc(C(=O)N2CCC3(CCCCCC3)C2)s1 | 98 |
| C[N+]12CCCCC1C(OC(=O)C1(c3ccccc3)CCCC1)CCC2 (configuration not stated) | 96 |
| CC(N)C(=O)NC(C)C(=O)NCCc1ccccc1 (stereo not drawn) (H-Ala-Ala-NHPhenethyl; configuration not given here) | -5 |
| C[C@H](O)CNCc1ccc(Cl)cc1Cl | -8 |
| Cn1nc(-c2nc(-c3ccc(F)cc3)no2)c2c1CCN(C(=O)c1cccc(Cl)c1)C2 | -5 |

| Structure (SMILES) | % Inhibition [%] |
| --- | --- |
| COc1ccc(F)cc1S(=O)(=O)N1CCc2noc(N)c2C1 | 68 |
| COc1cccc(-c2nc(C)c(C(=O)Nc3nc(C(C)C)n[nH]3)s2)c1 | 74 |
| CCOc1cccc(CNC(=O)c2nn[nH]c2Nc2ccc(C)c(C)c2)c1 | 1 |
| CN(C)Cc1ccc(O)c(CCc2ccccc2)n1 | 29 |
| CC(C)(C)OC(=O)N1CCc2ncn(Cc3ccc(F)cc3)c(=O)c2C1 | -7 |
| Cc1cccc(C)c1NC(=O)C1CCN(S(=O)(=O)c2c(C)nn(-c3ccccc3)c2C)CC1 | -6 |
| CCN(CC)c1ccc(C(=O)Nc2ccc3nc(N4CCCC4)cc(C)c3c2)cc1 | 85 |
| O=C(Nc1ccc(OC(F)F)cc1)c1cc(C2CC2)nc2c1c(C1CC1)nn2-c1ccccc1 | -7 |
| CCN1C(=O)c2ccccc2N2C(=O)CC[C@@]12C(=O)Nc1cccc(OC)c1 | 92 |
| Cc1ccc(C(F)(F)C(=O)NCCC(=O)NS(C)(=O)=O)cc1 | 49 |
| O=C(NCC1CC1)c1cn[nH]c1-c1ccccc1 | -1 |
| COc1ccc(CCc2nc(NC(=O)c3nc(C)sc3C)n[nH]2)cc1OC | 65 |
| COc1ccc(CC(=N)Nc2cc3cc(OC)c(OC)cc3c(Cc3ccc(OC)c(OC)c3)n2)cc1OC | 80 |
| FCCn1ncnc1CN1CCCCC[C@H]1C1CCCCC1 | 4 |
| Cc1c(N=C2NC3(CCCCC3)Cc3ccccc32)c(=O)n(C)n1-c1ccccc1 | -1 |
| O=C(C[C@H]1CCN(C(=O)c2cc(F)ccc2F)C1)NC1CC1 | -2 |
| O=C(c1cc(-c2ccncc2)on1)N1CCOC2(CCCCCC2)C1 | -6 |
| O=C(CCc1ccc(Cl)c(C(F)(F)F)c1)N1CC[C@H](N2CCc3ccccc3C2)C1 | 52 |
| COc1ccccc1-n1c(=O)n(C2CCCC2)c(=O)c2c1ncn2Cc1ccccc1Cl | 37 |
| Cc1c(C(C)C)c(=O)n(-c2ccc(S(=O)(=O)N3CCN(c4nc5ccccc5nc4-c4ccccc4)CC3)cc2)n1C | -20 |
| CC(C(=O)N1N=CCC1(O)C(F)(F)F)n1nc(C(F)(F)F)cc1C1CC1 (configuration not stated) | -1 |
| Cc1c(NC(=O)c2n[nH]cc2Cl)c(=O)n(-c2ccccc2)n1C | -13 |
| O=C(c1ccccn1)N1CC(n2cnnc2[C@@H]2CCCO2)C1 | -8 |
| CN1CCN(C(=O)CNC(=O)c2cccc(Cl)c2)CC1 | -2 |
| Cc1cc(=O)[nH]c(N2CCCCCC2)n1 | -2 |

| Structure (SMILES) | % Inhibition [%] |
| --- | --- |
| O=C(NC[C@H]1CCCO1)N1CCN(c2nccs2)C(=O)C1 | 1 |
| COc1cc(OC)nc(-n2nc(C)cc2C(=O)Nc2ccc(Cl)cc2)n1 | 10 |
| C[C@]1(CCc2ccc(O)cc2)Nc2ccccc2-c2nc(=O)c(-c3ccc(F)cc3)nn21 | 8 |
| CC(C)NC(=O)N(C)Cc1ccc(F)cc1 | 0 |
| O=C(Cc1c[nH]c2ccccc12)Nc1ccc(Cl)c2ncccc12 | 5 |
| O=C(NC1CCN(Cc2ccccc2)CC1)c1cnn2c(-c3ccc4c(c3)OCO4)ccnc12 | 3 |
| Cc1cc(=O)[nH]c(-n2nc(C3CC3)cc2NC(=O)C(C)(C)Oc2ccc(Cl)cc2)n1 | 85 |
| Cc1ccc(S(=O)(=O)c2c(C)cc(-c3ccccc3)nc2N2CCOCC2)cc1 | 0 |
| Cc1cccc(Cc2c(C)nn(-c3nc(C)cc(C)n3)c2O)c1 | -18 |
| COc1ccnc(CN2CCC[C@H](c3nc(-c4ccccc4)c[nH]3)C2)c1OC | 67 |
| Cc1cc(C(=O)NCCCN2CCCC2=O)nn1C(F)F | -13 |
| CCOc1ccc(-c2cc(NC(=O)c3cc(-c4cccnc4)nc4ccccc34)on2)cc1OCC | 94 |
| Cc1cccc(NS(=O)(=O)c2ccc3c(c2)Cc2cc(S(=O)(=O)Nc4cccc(C)c4)ccc2-3)c1 | 10 |
| Cc1cc(-c2cc(O)cc(CC[C@H]3CCCCN3)c2)ccn1 | 79 |
| COc1ccc2ccccc2c1C(=O)Nc1ccc(N2CCN(C)CC2)c(Cl)c1 | 5 |
| COc1ccc(-c2cc3ncc(C(=O)c4cc(Cl)ccc4O)cn3n2)cc1 | 72 |
| O=C(CCCc1ccccc1)Nc1cc(C2CC2)nn1-c1nc(-c2ccccc2)cc(=O)[nH]1 | 48 |
| O=C(O)Cc1ccc(OCc2nc(-c3ccsc3)no2)cc1 | -2 |
| O=c1[nH]c2cc3c(cc2c(=O)n1CCc1nc(-c2ccccc2Br)no1)OCO3 | -4 |
| Cc1nnc(NC(=O)c2cc(N3CCCC3)ncn2)s1 | 14 |
| O=C(Nc1ccc(OC2CCC2)c(F)c1)N1CC[C@H](O)C1 | -2 |
| CCN1CCN(C2CCN(c3ncc(F)c(OC)n3)CC2)CC1 | 48 |
| Cc1cc(Cn2cc(C(c3ccccc3)c3ccccc3)nn2)no1 | -3 |
| Cc1cc(-c2ccccc2)cc(-c2ccccc2)c1-c1cc(-c2ccccc2)cc(-c2ccccc2)n1 | -10 |
| C[C@H](C(=O)NCc1cc(F)cc(F)c1)C1CCOCC1 | -5 |

| Structure (SMILES) | % Inhibition [%] |
| --- | --- |
| Cc1ccc(C)n1-c1ccc(Cl)c(C(=O)NC[C@H]2COCCO2)c1 | -4 |
| Cc1nn(C)c2c(N3CCOCC3)nc(C3CC3)nc12 | -8 |
| NC1CC(NCCc2cccc3cccnc23)c2ccccc21 (configuration not stated) | 43 |
| COc1cc(Cl)c(C)cc1NC(=O)c1cc(=O)n(-c2ccc(C)cc2)[nH]1 | -8 |
| Oc1cc(CC[C@H]2CCCCN2)cc(-c2cnc3ccccc3n2)c1 | 73 |
| O=S(=O)(NC1CCCCC1)c1ccc(Cl)c(S(=O)(=O)NC2CCCCC2)c1 | 0 |
| COC(CNC(=O)OC(C)(C)C)CC(=O)NC1CC(C)CCC1C(C)C (configuration not stated) | -7 |
| CC1(C)OCc2cc(CNc3ccc4oc(=O)[nH]c4c3)ccc2O1 | 93 |
| CC[C@H]1CN2C=NC(N3CCN(C(=O)Nc4cc(F)cc(F)c4)CC3)=CC2=N1 | 35 |
| c1ccc(N2CCN(CCN[C@H]3CCc4cc5c(cc43)CCC5)CC2)cc1 | 8 |
| O=C(c1cncc(Br)c1)N1CC[C@H](c2nc(C3CCOCC3)no2)C1 | -2 |
| COc1ccc(S(=O)(=O)N2CCN(Cc3noc(CCC(=O)N(C)Cc4ccccc4)n3)CC2)cc1 | -6 |
| Cc1nc2ccccc2n1CC1CCCN1C(=O)C1CCc2cccnc21 (configuration not stated) | -7 |
| COc1ccc(-n2nc(C(=O)N3CCN(c4ccccc4)CC3)c(=O)cc2OC)cc1 | -5 |
| C=CCOc1ccc(Cl)c(C(=O)N[C@H]2CCS(=O)(=O)C2)n1 | 0 |
| CNC(=O)CNC(=O)c1cccc(Cl)c1 | -1 |
| CC(C)(C)OC(=O)Nc1cccc(N)n1 | 1 |
| COc1ccc2oc(-c3ccc(CNC(=O)c4ccccc4)cc3)nc2c1 | -5 |
| COc1cc(NC(=O)N2CC(c3noc(-c4ccccc4)n3)C2)cc(OC)c1OC | 2 |
| CCN(CC)CCn1c2ccccc2n2cc(-c3ccc(Br)cc3)nc12 | 59 |
| Cc1cc(S(=O)(=O)NC[C@H]2CCCCN2)sc1C | -9 |
| CCn1cc(C(=O)Nc2ccc(C(=O)N3CCCCC3)cc2)cn1 | 1 |
